In all, about 3,600 compounds were measured (“viability index relative to DMSO control”: median about 0.81, lowest 2% from about 0.13 on). What follows is part of a selection rich in the lowest values, with near analogues and random picks from the rest.
System: Plasmodium falciparum NF54 stage V gametocytes
Assay: viability index relative to DMSO control (fraction); higher = less gametocyte killing
Settings: 1.25 µM, incubation time: 72 h
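Note: Saponin-lysis sexual stage assay in serum-free medium: MitoTracker Red CMXRos staining plus saponin, high-content imaging, particle count per well divided by plate mean of DMSO wells.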

Point of comparison: `CCN(CC)Cc1cc(Nc2ccnc3cc(Cl)ccc23)ccc1O`, viability index 0.873. Against it:
- CCOc1ccccc1C1C(C#N)=C(SCC(=O)Nc2ccc(Cl)cc2)NC(C)=C1C(=O)Nc1ccccc1 (configuration not stated) — lower, 0.5
- Fc1ccc(CSc2nc3cccnc3[nH]2)cc1 — higher, 1.24
- Cc1cc(C)cc(NC2=C(N)C(=O)c3ccccc3C2=O)c1 — lower, 0.707
- COc1cc2nc(Nc3ccc(F)cc3)nc(N)c2cc1OC — lower, 0.787
- COc1cc2nc(N3CCN(c4nc(N)c5cc(OC)c(OC)cc5n4)CC3)nc(N)c2cc1OC — lower, 0.0192
- COc1ccc(-c2cc(C3CCN(c4nc(N)c5cc(OC)c(OC)cc5n4)CC3)n[nH]2)cc1OC — higher, 1.17
- O=C(CNCCc1ccccc1)NC(c1ccccc1)c1ccccc1 — lower, 0.761
- CCOc1ccc(C=C(C#N)c2nc3ccccc3[nH]2)cc1OC — lower, 0.837
- COc1cc2c(-c3cc(Br)ccc3O)nc3c(c(Cc4ccccc4)nn3-c3ccccc3)c2cc1OC — lower, 0.595
- CC(C=NNC(N)=S)=NNC(N)=S — lower, 0.131
- NC(=S)NN=Cc1cc([N+](=O)[O-])ccc1O — lower, 0.176
- CCOc1ccc(CCN2C(=S)N(c3cccc(C(F)(F)F)c3)C(=O)C2CC(=O)Nc2ccc(C(=O)OC)cc2)cc1OCC (configuration not stated) — lower, 0.582
- N#Cc1c(-c2ccccc2)cc(N2CCN(C3CCCCC3)CC2)n2c1nc1ccccc12 — lower, 0.822
- COc1ccc(-c2c[n+](CC(=O)c3cccc(OC)c3)c3n2CCC3)cc1 — lower, 0.74
- Cc1ccc2c(c1)C(C)(c1ccc(Cl)cc1)CC(C)(C)N2C(=O)COc1ccc2ccccc2c1 (configuration not stated) — lower, 0.826
- O=C(C[n+]1cc(-c2ccc(F)cc2)n2c1CCC2)Nc1ccc(Cl)cc1 — higher, 1.44
- CCCc1ccc(C(=O)NC(=O)c2ccccc2O)cc1 — higher, 1.05
- Cc1c(Cl)cccc1NC(=O)CCC(=O)NNC(=O)c1ccccc1 — higher, 0.9
- CCSC(Cl)=C(NC(=O)c1ccccc1)[P+](c1ccccc1)(c1ccccc1)c1ccccc1 — lower, 0.0362
- COc1ccc(S(=O)(=O)N=C2C=C(Nc3ccccc3OC)C(=O)c3ccccc32)cc1 — lower, 0.0579
- O=C1C(Nc2ccc(O)cc2)=CC(=NS(=O)(=O)c2cccs2)c2ccccc21 — lower, 0.306
- O=C1C(Sc2nc[nH]n2)=CC(=NS(=O)(=O)c2cccs2)c2ccccc21 — lower, 0.707
- COc1ccccc1NC1=CC(=NS(=O)(=O)c2ccc(F)cc2)c2ccccc2C1=O — lower, 0.189
- COc1ccccc1NC1=CC(=NS(=O)(=O)c2cccs2)c2ccccc2C1=O — lower, 0.0154
- COc1ccccc1NC1=CC(=NS(=O)(=O)c2ccccc2)c2ccccc2C1=O — lower, 0.247
- Cc1cccc(CCNc2cc(C)nc3ncnn23)c1 — higher, 0.982
- COc1ccc2[nH]c(SCC(=O)Nc3cccc(NC(=O)CSc4nc5cc(OC)ccc5[nH]4)n3)nc2c1 — lower, 0.353
- Cc1cccc(NC(=O)C2C3C=CC4(O3)C2C(=O)N(CC2COc3ccccc3O2)C4C(=O)NC2CCCC(C)C2C)c1 (configuration not stated) — higher, 1.33
- Cc1cc2nc(NC(=N)N)nc(C)c2cc1C — lower, 0.718
- CC(C)c1ccc2c(c1)c1c3c([n+](C)ccn32)CCC1 — higher, 1.22
- CC(Cc1ccsc1)Nc1nc2nonc2nc1N(C)C (configuration not stated) — lower, 0.853
- Cc1ccc(OCCCCN2CCOCC2)c([N+](=O)[O-])c1 — lower, 0.798
- O=C(Nc1cc(Cl)cc(Cl)c1)Nc1cccc(C(F)(F)F)c1 — higher, 1.06
- O=C1C=C(Nc2cccc(C(F)(F)F)c2)C(=O)c2ccccc21 — lower, 0.0673
- COC1=C(Nc2cccc(C(F)(F)F)c2)C(=O)c2ccccc2C1=O — lower, 0.606
- CCOC(=O)c1ccc(N(C(=O)Cc2c[nH]c3ccccc23)C(C(=O)NC2CCCCC2)c2cccc(OC)c2OC)cc1 (configuration not stated) — lower, 0.849
- NC12CC3CC(C1)CC(SSC14CC5CC(CC(N)(C5)C1)C4)(C3)C2 — lower, 0.11
- COc1ccc(C2CC(=O)C3=C(C2)NC(=O)CC3c2ccc([N+](=O)[O-])cc2)cc1OC (configuration not stated) — lower, 0.406
- O=C(Nc1ccc(-n2cnnn2)cc1)C1CCN(Cc2cc3ccccc3o2)CC1 — higher, 0.942
- COc1ccc2c(c1)OC(O)(C(F)(F)C(F)(F)F)CC2=O (configuration not stated) — lower, 0.6
- CCN(CC)S(=O)(=O)c1cc(C(=O)O)ccc1Cl — higher, 0.971
- COc1cccc(OC)c1C(=O)Nc1cc(C(F)(F)F)ccc1Cl — higher, 0.971
- COc1ccc(C=NNc2cc(C)nc3ccc(OC)cc23)c(OC)c1 — lower, 0.591
- COc1ccc(C=NNc2cc(C)nc3ccccc23)cc1 — higher, 0.946
- COC(=O)c1ccc(C=NNc2cc(C)nc3ccc(OC)cc23)cc1 — lower, 0.0573
- CC(C)(C)CC(C)(C)c1ccc(O)c(CN2CCN(CCC#N)CC2)c1 — lower, 0.735
- COc1ccc(CNC2CCN(c3cccc(NC(=O)C4CC4)c3)CC2)cc1 — higher, 1.12
- C=CCN1C(=O)C(=C2Sc3ccc(OC)cc3N2C)SC1=Nc1ccccc1-c1ccccc1 — lower, 0.448
- Oc1ccc(-c2cncnc2)cc1CNC1CCN(Cc2ccccc2)CC1 — higher, 1
- Cc1nonc1C(=O)NN=Cc1ccc([N+](=O)[O-])o1 — lower, 0.871
- COc1ccc(-c2cnnc(NN=Cc3ccc([N+](=O)[O-])o3)n2)cc1 — lower, 0.0154
- O=[N+]([O-])c1ccc(-c2ccc(C=NNc3nc(Nc4ccccc4)nc(Nc4ccccc4)n3)o2)cc1 — lower, 0.626
- O=[N+]([O-])c1ccc(Nc2nc(NN=Cc3ccccc3I)nc(Nc3ccccc3)n2)cc1 — higher, 0.985
- O=[N+]([O-])c1ccc(C=NNc2nc(Nc3ccccc3)nc(Nc3ccccc3)n2)o1 — lower, 0.0664
- COc1ccc(Nc2nc(NN=Cc3cccc([N+](=O)[O-])c3OC)nc(Nc3ccc([N+](=O)[O-])cc3)n2)cc1 — lower, 0.469
- COc1ccc(NC(=O)NCc2cccn2Cc2ccc(F)cc2)cc1OC — higher, 0.952

From the supplement of paper PMC4723716
